We go through 40 sequences from the supplement of paper PMC10338343.

This assay has as its system MIWI (PIWIL1) piRISC loaded with L1MC piRNA (30 nt). As to the kind of experiment: pre-steady-state target cleavage rate (min^-1); MIWI and MILI are mouse PIWI proteins and EfPiwi is from a freshwater sponge; tags in brackets are library labels; higher = faster piRNA-guided slicing of the target. The following applies: guide: L1MC piRNA 5'p-UAACUAAAUACUAUGCAAGCUGUAGGUCCU
In a few lines:
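The method was Cleave-'n-Seq, in which uncleaved targets from a transcribed, DNA-blocked target RNA library were sequenced after exposure to active affinity-purified piRISC carrying one synthetic guide, with or without GTSF1 partner protein. Reactions contained 0.1 nM library, 1 nM piRISC and, where present, 500 nM GTSF1 in HEPES–potassium acetate buffer at 33 °C for 0–8 or 0–960 min. Reads were normalised to depth and to weakly complementary targets, three trials were pooled, and k3 was capped at 0.0001 min^-1. The pre-steady-state cleavage rate came from a burst-and-steady-state fit.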

Where [1] appears, read: auxiliary factor: 500 nM mouse GTSF1.
Where [2] appears, read: auxiliary factor: none (no GTSF1).

± gives the standard deviation. Over roughly 8,200 sequences, “pre-steady-state target cleavage rate” has its median near 0.024; the highest 2% begin near 1.3. Many of the other results were omitted from the sample, so the highest values are more common in it than they were.

Regarding UCGACCUACAGCUUGCAUAGUUAUUACAAA, under setting [1], the “pre-steady-state target cleavage rate” value is 0.115 ± 0.035.
In the case of UGCAGCUACAGCUUGCAUAGUAUUUAGUUA, the “pre-steady-state target cleavage rate” value runs as follows: under setting [1], 1.21 ± 0.081; under setting [2], 0.0733 ± 0.013.
For the sequence UCCUGGAUGUCGUUGCAUAGUAUUUAGGUUA, the “pre-steady-state target cleavage rate” value under setting [1] is 0.00749 ± 0.0034.
On to UCCUGGAACAGCUAGCAUAGAAUUUAGUUA, for which the “pre-steady-state target cleavage rate” value runs as follows: under setting [1], 0.209 ± 0.02; under setting [2], 0.0115 ± 0.0043.
Taken in the same sequence, the figures for UCCUGGAACAGCAUGCAUAGUAUUUACUUA were 0.446 ± 0.045 and 0.0279 ± 0.0094.
Taken in the same sequence, the figures for UGGACGUACAGCUUGCUUAGUAUUUAGUUA were 1.37 ± 0.069 and 0.0454 ± 0.0082.
Taken in the same sequence, the figures for UCCUGCUACAGCUUGGAUAGUAUUUAGUUA were 1.29 ± 0.12 and 0.0507 ± 0.0096.
In the case of UCCUGGAUGUCGAUGCAUAGUAUUUUGUUA, the “pre-steady-state target cleavage rate” value under setting [1] was found to be 0.00674 ± 0.0031.
For the sequence UGGACCUACAGCUUGCAUAGUAUUUAGUGA, the “pre-steady-state target cleavage rate” value runs as follows: under setting [1], 1.12 ± 0.064; under setting [2], 0.0575 ± 0.011.
Taken in the same sequence, the figures for UGCACCUACAGGUUGCAUAGUAUUUAGUUA were 0.859 ± 0.15 and 0.0244 ± 0.0052.
Taken in the same sequence, the figures for UGGACCUACUGCUUGCAUUGUAUUUAGUUA were 0.868 ± 0.041 and 0.0358 ± 0.009.
As for AGGAACCUACAGCUUGCAUAGUAUUUAGUUA, the “pre-steady-state target cleavage rate” value was 1.23 ± 0.059 under setting [1] and 0.0809 ± 0.014 under setting [2].
The matching figures for UCGACGAUCAGCUUGCAUAGUAUUUAGUAA: 1.05 ± 0.063 and 0.048 ± 0.011.
The matching figures for UCGACCUUGAGCUUGCAUAGUAUUUAGUUA: 0.789 ± 0.057 and 0.0478 ± 0.0086.
Taken in the same sequence, the figures for UGGACCUACAGCUUGAAUAGUAUUUAGUUA were 1.63 ± 0.08 and 0.0423 ± 0.0078.
On to UCCUGCUACAGCUUGCAUAGUAUUUUGUAA, for which the “pre-steady-state target cleavage rate” value stood at 0.274 ± 0.043 under setting [1] and 0.009 ± 0.0031 under setting [2].
Consider UCCUGGAACAGCUUGCUUUGUAUUUAGUUA, for which the “pre-steady-state target cleavage rate” value came out at 0.0971 ± 0.011 under setting [1] and 0.00848 ± 0.0027 under setting [2].
Taken in the same sequence, the figures for UGGACCUACAGCAAGCAUAGUAUUUAGUUA were 1.34 ± 0.1 and 0.00929 ± 0.0027.
The matching figures for AGGACCAACUGCUUGCAUAGUAUUUAGUUA: 1.22 ± 0.056 and 0.0799 ± 0.014.
In the case of UGGGACCUACAGCUUGCAUAGUAUUUAGUUA, the “pre-steady-state target cleavage rate” value was found to be 1.11 ± 0.1 under setting [1] and 0.134 ± 0.033 under setting [2].
The matching figures for UCCUGGUACAGCUUGCAUAGUUUUUAGUAA: 0.177 ± 0.037 and 0.0195 ± 0.0054.
Take UCCACCUACAGCUUGCAUAGUAUUAAGAAA: under setting [1], the “pre-steady-state target cleavage rate” value stood at 0.351 ± 0.054.
As to UCGACCAAGAGCUUGCAUAGUAUUUAGUUA, the “pre-steady-state target cleavage rate” value is, setting by setting: under setting [1], 0.954 ± 0.04; under setting [2], 0.0547 ± 0.011.
Taken in the same sequence, the figures for UCCUGGAACUCGUUGCAUAGUAUUUAGUAA were 0.071 ± 0.011 and 0.00318 ± 0.0021.
Turning to UCGAGCUACACCUUGCAUAGUAUUUAGUUA, the “pre-steady-state target cleavage rate” value reads like this: under setting [1], 1.01 ± 0.046; under setting [2], 0.0524 ± 0.0089.
Taken in the same sequence, the figures for UCGACCUACAGCUUGAUAGUAUUUAGUUA were 1.08 ± 0.067 and 0.00731 ± 0.0024.
Taken in the same sequence, the figures for UGGACCUACAGCAUGCAUAGUAUUUAGUUA were 1.38 ± 0.078 and 0.0549 ± 0.011.
The matching figures for UGGACCUACAAGCUUGCAUAGUAUUUAGUUA: 1.03 ± 0.058 and 0.0528 ± 0.0098.
In the case of UCCUGGUACAGCUUGGAUAGUAUUUAGUAA, the “pre-steady-state target cleavage rate” value turned out to be 0.421 ± 0.095 under setting [1] and 0.0149 ± 0.0041 under setting [2].
The matching figures for UCGUGGUACAGCUUGCAUAGUAUUUAGAAA: 0.305 ± 0.029 and 0.00755 ± 0.0023.
Taken in the same sequence, the figures for UCCACCCACAGCUUGCAUAGUAUUUAGUUA were 0.787 ± 0.052 and 0.0508 ± 0.0088.
UCCUCGAACAGCUUGCAUAGUAUUUAGUUA: the “pre-steady-state target cleavage rate” value runs as follows: under setting [1], 1.39 ± 0.039; under setting [2], 0.0825 ± 0.015.
AGGUGCUACAGCUUGCAUAGUAUUUAGUUA: the “pre-steady-state target cleavage rate” value reads like this: under setting [1], 1.23 ± 0.064; under setting [2], 0.0832 ± 0.016.
The matching figures for UCCUCACUACAGCUUGCAUAGUAUUUAGUUA: 0.676 ± 0.03 and 0.0551 ± 0.0082.
For UGGACCUACAGCUUGCAAUGUAUUUACAAA, the “pre-steady-state target cleavage rate” value under setting [1] turned out to be 0.0217 ± 0.0068.
Take AGGACCUACAGCUAGCAUAGUAUUUACAAA: the “pre-steady-state target cleavage rate” value under setting [1] was determined as 0.474 ± 0.071.
As for UGCGACCUACAGCUUGCAUAGUAUUUAGUUA, the “pre-steady-state target cleavage rate” value is, setting by setting: under setting [1], 1.41 ± 0.057; under setting [2], 0.0975 ± 0.02.
The matching figures for AGGUGGUACAGCUUGCAUAGUAUUUAGAAA: 0.19 ± 0.044 and 0.00559 ± 0.0016.
UCCUCCUACACCUUCCAUAGUAUUUAGUUA: the “pre-steady-state target cleavage rate” value under setting [1] turned out to be 0.0661 ± 0.024.
UCCUGGAUGUCCUUGCAUAGUAUUUAGUCA: the “pre-steady-state target cleavage rate” value under setting [1] was determined as 0.0473 ± 0.011 and the “pre-steady-state target cleavage rate” value under setting [2] turned out to be 0.00568 ± 0.0021.
